Experiment [1] in a line: resazurin metabolic signal in HepG2 cells – cell-based, resazurin fluorescence, 24 h, PK04 Diversity Set, profiling panel (AID 1172). Note: test concentration not given here. The settings on record: HepG2 viability, higher = more signal. (The colour change of resazurin is a common sign of viable cells or microbes.)
Experiment [2] can be described thus: budding yeast growth changes without added modifier – OD600, strain BY4716, 24 h, basal condition, primary screen (AID 1173). The settings on record: S. cerevisiae BY4716 growth, OD600, 24 h; higher = more signal, called active from +8 up or from −8 down.
Experiment [3] can be described thus: viability profiling in MM1S myeloma cells – cell-based, resazurin fluorescence, basal, 24 h, PK04 Diversity Set, profiling panel (AID 1174).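 Note: MM1S multiple myeloma cell line; test concentration not given here.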 Conditions: higher = more signal, called active from +8 up or from −8 down.
Experiment [4] deals with Dihydroorotate dehydrogenase (quinone), mitochondrial (Plasmodium falciparum (isolate 3D7)) (UniProt Q08210). Kind of experiment: inhibition of P. falciparum DHODH – biochemical, C-terminal His tag, absorbance 600 nm, primary screen (AID 1175).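 Note: recombinant parasite enzyme with a five histidine tag at its C terminus; test concentration not given here.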 Conditions: PfDHODH enzyme, DCIP absorbance 600 nm; higher = more signal, called active from +8 up or from −8 down.
Sequence of Dihydroorotate dehydrogenase (quinone), mitochondrial (Plasmodium falciparum (isolate 3D7)) (Q08210 whole entry, looked up): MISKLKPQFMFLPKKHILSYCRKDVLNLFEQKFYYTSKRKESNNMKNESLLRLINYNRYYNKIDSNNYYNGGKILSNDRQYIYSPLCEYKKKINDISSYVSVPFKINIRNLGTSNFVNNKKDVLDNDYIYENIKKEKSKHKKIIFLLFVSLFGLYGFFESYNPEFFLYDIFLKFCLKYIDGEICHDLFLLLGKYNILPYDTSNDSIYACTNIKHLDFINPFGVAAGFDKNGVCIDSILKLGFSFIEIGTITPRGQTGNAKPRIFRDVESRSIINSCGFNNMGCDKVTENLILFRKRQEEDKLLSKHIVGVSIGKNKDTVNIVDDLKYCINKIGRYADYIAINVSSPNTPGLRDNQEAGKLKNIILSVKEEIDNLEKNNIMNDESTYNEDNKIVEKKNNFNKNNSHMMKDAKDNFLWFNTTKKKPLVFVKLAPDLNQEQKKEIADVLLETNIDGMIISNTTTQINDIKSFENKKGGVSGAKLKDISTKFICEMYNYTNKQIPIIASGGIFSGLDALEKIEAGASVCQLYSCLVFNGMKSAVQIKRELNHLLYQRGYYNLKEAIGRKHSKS
The nature of experiment [5]: inhibition of PAO1 biofilm formation – strain PAO1, LB-PBS medium, absorbance 600 nm, primary screen (AID 1176). Note: test concentration not given here. Conditions: P. aeruginosa PAO1 growth/biofilm, A600, 12 h; higher = more signal.
The nature of experiment [6]: growth modulation of vineyard yeast isolate – strain RM11-1a, OD600, basal, 24 h, primary screen (AID 1177).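 Note: cultures grown under basal conditions with no added stressor; test concentration not given here.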 Conditions: S. cerevisiae RM11-1a growth, OD600, 24 h; higher = more signal, called active from +8 up or from −8 down.
Experiment [7] in a line: growth of efflux-deficient E. coli DRC39 – strain DRC39, OD650, 24 h, E. coli filamentation inducers, primary screen (AID 1178).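 Note: growth measured as culture turbidity by optical density at 650 nm; test concentration not given here.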 The settings on record: E. coli DRC39 acrAB, higher = more signal, called active from +8 up or from −8 down.
Experiment [8] is described as follows: growth of efflux-deficient E. coli DRC39 – strain DRC39, OD650, 48 h, E. coli filamentation inducers, primary screen (AID 1179).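 Note: screen aims at cell division blockers that make cells filament.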 Conditions: E. coli DRC39 delta-acrAB growth, higher = more signal, called active from +8 up or from −8 down.
The nature of experiment [9]: viability profiling in RPMI8226 myeloma cells – cell-based, resazurin fluorescence, basal, 24 h, PK04 Diversity Set, profiling panel (AID 1180).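 Note: RPMI8826 multiple myeloma cell line at 5000 cells per well; test concentration not given here.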 Conditions: higher = more signal.
The target of experiment [10] is E3 ubiquitin-protein ligase XIAP (Homo sapiens) (UniProt P98170). Kind of experiment: small molecules binding XIAP protein – biophysical, small-molecule microarray, fluorescence 635 nm, primary screen (AID 1181).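 Note: score merges 667 nm emission and signal to noise over triplicate slides.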 The settings on record: higher = more signal.
Sequence of E3 ubiquitin-protein ligase XIAP (Homo sapiens) (P98170 whole entry, looked up): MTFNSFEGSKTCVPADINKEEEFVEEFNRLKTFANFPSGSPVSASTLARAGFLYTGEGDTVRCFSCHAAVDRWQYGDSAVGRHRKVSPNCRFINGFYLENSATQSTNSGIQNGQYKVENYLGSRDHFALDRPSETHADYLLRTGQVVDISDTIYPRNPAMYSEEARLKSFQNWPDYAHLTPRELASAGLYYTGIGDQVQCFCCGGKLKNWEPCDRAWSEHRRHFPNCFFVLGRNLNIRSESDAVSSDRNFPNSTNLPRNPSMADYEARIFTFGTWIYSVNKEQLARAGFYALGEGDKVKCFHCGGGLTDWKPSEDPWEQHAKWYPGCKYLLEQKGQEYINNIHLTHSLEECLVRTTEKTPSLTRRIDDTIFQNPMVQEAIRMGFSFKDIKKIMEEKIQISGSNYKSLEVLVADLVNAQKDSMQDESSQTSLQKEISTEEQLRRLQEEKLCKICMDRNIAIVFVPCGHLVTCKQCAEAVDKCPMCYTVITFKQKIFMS

The structures appear in SMILES notation. Activity calls are given as the source filed them. Unless noted, the rule behind the calls is not given here.

As for `CN1C(=O)C2C=CC(C(O)c3ccc(I)cc3)N(N(c3ccccc3)c3ccccc3)C2C1=O` (stereo not given), the z-score was -0.476 in experiment [1]; 0.943 (inactive) in experiment [2]; -0.788 (inactive) in [3]; 0.944 (inactive) in experiment [5]; 0.67 (inactive) in experiment [6]; -1.36 (inactive) in experiment [7]. In addition, the values for the z-score in experiment [8] and in experiment [9] were -0.105 (inactive) and -1.1, respectively. The composite z-score in experiment [4] is 0.0495 (inactive); in experiment [10] it was 0.95.

With `COC(=O)[C@@]1(Cc2ccc(F)cc2)[C@H]2c3cc(C(=O)N4CCCC4)n(CCc4c[nH]c5cc(F)ccc45)c3C[C@H]2CN1C(=O)c1ccccc1`, the z-score in [1] was 0.182; in experiment [2], 1.7 (inactive); in experiment [3], -0.0568 (inactive); in experiment [5], -0.815 (inactive); in [6], 0.335 (inactive); in experiment [7], -0.426 (inactive). The figures for the z-score in [8] and in [9] were -0.55 (inactive) and -0.162, respectively. Besides, the composite z-score in experiment [4] is -0.362 (inactive); in experiment [10], 0.0535.

`COc1ccc([Si](C)(C)[C@H]2[C@H](CC(=O)N(CCO)Cc3ccccc3)O[C@@]3(C(=O)N(Cc4cccc(N5CCCCC5=O)c4)c4ccccc43)[C@@H]2C)cc1`: the z-score in experiment [1] is -0.415; in experiment [2] it was -0.0548 (inactive); in [3], -2.35 (inactive); in [5], 1.77 (inactive); in [6], 1.45 (inactive); in experiment [7], 0.72 (inactive). The z-score in experiment [8] is 0.832 (inactive); in [9] it was -3.16. The composite z-score in [4] was -1.02 (inactive); in experiment [10] it was -0.0559.

For the molecule `O=C/C=C/c1ccc(-c2ccccc2)cc1`, the z-score in [1] was -0.0736; in experiment [2], -18.6 (active); in experiment [3] it was -1.08 (inactive); in experiment [5], -0.944 (inactive); in experiment [6] it was -21.6 (active); in experiment [7], 1.29 (inactive). Moreover, the z-score in [8] was 0.917 (inactive); in experiment [9], -5.15. For the same molecule, the figures for the composite z-score in [4] and in experiment [10] were -2.53 (inactive) and 0.0097, respectively.

With `COCCOC(=O)N1C(=O)[C@@]2(c3cc(C#CCC(C(=O)OC)C(=O)OC)ccc31)[C@H](c1ccc(O)cc1)N1[C@H](c3ccccc3)[C@H](c3ccccc3)OC(=O)[C@H]1[C@@H]2C(=O)N1CCc2cc(OC)c(OC)cc2C1`, the z-score in [1] was -0.347; in [2], -0.672 (inactive); in experiment [3], 0.222 (inactive); in experiment [5], 0.008 (inactive); in experiment [6], 0.494 (inactive); in experiment [7] it was 0.109 (inactive). Also, the z-score was 0.588 (inactive) in experiment [8] and -0.92 in experiment [9]. The figures for the composite z-score in experiment [4] and in experiment [10] were -0.118 (inactive) and -0.0233, respectively.

As to `[N-]=[N+]=NCc1ccccc1C[C@]1(C(=O)N2CCCCC2)COC(c2ccc(OCCCO)cc2)=N1`, the z-score was 0.894 in [1]; -0.749 (inactive) in experiment [2]; -0.0967 (inactive) in experiment [3]; 0.0405 (inactive) in [5]; 2.36 (inactive) in experiment [6]; 1.4 (inactive) in experiment [7]. The z-score in experiment [8] was 0.815 (inactive); in experiment [9], 0.791. Also, the composite z-score is -0.0119 (inactive) in [4] and -0.0604 in experiment [10].

Take `O=C1O[C@H](c2ccccc2)[C@H](c2ccccc2)N2[C@H]1[C@@H](C(=O)O)[C@]1(C(=O)Nc3ccccc31)[C@H]2c1ccc(OCCO)cc1`: the z-score was 0.0019 in experiment [1]; -0.302 (inactive) in experiment [2]; -0.0917 (inactive) in [3]; 0.0485 (inactive) in [5]; -0.785 (inactive) in experiment [6]; -0.545 (inactive) in experiment [7]. For the same molecule, the z-score in experiment [8] was -0.858 (inactive); in experiment [9] it was 1.16. The composite z-score is -0.652 (inactive) in [4] and 0.18 in experiment [10].

For the molecule `C=CC[C@H](OC(=O)Nc1ccc(SC)cc1)c1ccc(O)c(F)c1`, the z-score was -0.124 in [1]; -15.5 (active) in experiment [2]; -0.868 (inactive) in experiment [3]; 1.1 (inactive) in [5]; -11 (active) in experiment [6]; 0.332 (inactive) in [7]. Also, the z-score in experiment [8] was -0.343 (inactive); in [9] it was -1.54. Besides, the composite z-score was -1.32 (inactive) in [4] and 0.0297 in [10].

Turning to `O=C1c2ccccc2[C@@]2(Cc3ccccc3N(CC(F)(F)F)C2=O)[C@H](c2ccc(CO)cc2)N1Cc1ccccc1`, the z-score was -0.584 in experiment [1]; 0.714 (inactive) in [2]; -0.0925 (inactive) in experiment [3]; 0.118 (inactive) in experiment [5]; -0.224 (inactive) in experiment [6]; 0.117 (inactive) in experiment [7]. Further, the z-score in experiment [8] is -1.66 (inactive); in experiment [9] it was -0.341. In addition, the composite z-score in [4] was -17.8 (active); in experiment [10], -0.231.

Consider `COC(=O)[C@@]1(Cc2ccc(F)cc2)[C@H]2c3cc(C(=O)N4CCCC4)n(CCSCCO)c3C[C@H]2CN1C(=O)c1ccccc1`, for which the z-score is -0.704 in [1]; 1.54 (inactive) in experiment [2]; -0.526 (inactive) in experiment [3]; 0.855 (inactive) in [5]; 1.3 (inactive) in [6]; -0.405 (inactive) in experiment [7]. Further, the z-score is -0.317 (inactive) in [8] and -0.546 in experiment [9]. In addition, the composite z-score in experiment [4] is 0.289 (inactive); in [10], 0.0378.

Take `COc1cccc(C)c1NC(=O)O[C@H]1[C@H](OC(=O)Nc2ccccc2)[C@@H](OC(=O)Nc2ccccc2)[C@@H](OC)O[C@@H]1CO`: the z-score in experiment [1] was -2; in experiment [2], 0.748 (inactive); in [3] it was -3.79 (inactive); in experiment [5], 1.28 (inactive); in experiment [6], 2.78 (inactive); in [7], 0.655 (inactive). Further, the z-score in experiment [8] was -0.667 (inactive); in [9], -2.85. In addition, the composite z-score was -0.0526 (inactive) in [4] and 0.06 in experiment [10].

Take `COC(=O)[C@@]1(Cc2ccc(F)cc2)[C@H]2c3cc(C(=O)N(C)C)n(Cc4cccc5ccccc45)c3C[C@H]2CN1C(=O)c1ccccc1`: the z-score was -0.488 in [1]; 1.91 (inactive) in [2]; -1.32 (inactive) in [3]; 1.75 (inactive) in experiment [5]; 1.75 (inactive) in experiment [6]; -0.609 (inactive) in experiment [7]. In addition, the z-score in experiment [8] was -0.707 (inactive); in [9], -1.04. Moreover, the composite z-score in experiment [4] is -0.0341 (inactive); in experiment [10], 1.6.

Regarding `C=CC[C@@]1(C(=O)NCCCOC)N=C(c2ccc(OCCCO)cc2)O[C@@H]1c1ccccc1CN=[N+]=[N-]`, the z-score is 0.891 in [1]; -0.574 (inactive) in [2]; 0.961 (inactive) in [3]; -0.248 (inactive) in experiment [5]; -0.343 (inactive) in [6]; 0.914 (inactive) in experiment [7]. Also, the z-score in experiment [8] was 0.831 (inactive); in [9], 0.803. Moreover, the composite z-score in experiment [4] was 0.346 (inactive); in experiment [10], 0.289.
